Unmarked numbers belong to inactive results. Activity calls are given as the source filed them.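 Rule for the calls: active = inhibition above 50% of the enzyme in parasite cell lysate; inactive = the rest.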

The nature of the assay: malaria lysate leucine aminopeptidase inhibition – cell lysate, fluorescence, Plasmodium falciparum lysate, powder samples, late-stage follow-up (AID 492973). As to conditions: P. falciparum cell lysate, H-Leu-NHMec fluorescence; at 5 µM; active compounds read high.
As for `CCN(CC)c1ccc(NC(=O)CSc2nc(C)cc(=O)[nH]2)cc1`, the inhibition was 52% (active).

`COC(=O)c1c(-c2ccc(C)cc2)csc1NC(=O)[C@H]1CC=CC[C@H]1C(=O)O`: the inhibition was 58% (active).

On to `S=c1nc(-c2ccccc2Br)[nH][nH]1`, for which the inhibition is 26%.

Take `Cc1ccc(Nc2nnc(SCc3cc(=O)n4ccsc4n3)s2)c(C)c1`: the inhibition is 22%.

For `CCOC(=O)c1c(-c2ccc(C)cc2)csc1NC(=O)[C@H]1CC=CC[C@H]1C(=O)O`, the inhibition was 48%.

Regarding `CCOC(=O)c1c(-c2cccc(C)c2)csc1NC(=O)[C@H]1CC=CC[C@H]1C(=O)O`, the inhibition is 26%.

Turning to `Cc1cc(C(=O)COC(=O)c2ccc[nH]c2=O)c(C)n1-c1ccc(F)cc1`, the inhibition is 32%.

Consider `CCOc1ccc(NC(=O)Nc2ccc3nccnc3c2)cc1`, for which the inhibition is 25%.

In the case of `O=C(Nc1cccc(Cl)c1)[C@H]1CC=CC[C@H]1C(=O)O`, the inhibition is 24%.

For `CCc1cc2ccccc2nc1SCC(=O)Nc1cc(OC)c(OC)cc1C(=O)O`, the inhibition is 68% (active).

As for `COc1cc(NC(=O)CSc2nc3cc(C)ccc3cc2C)c(C(=O)O)cc1OC`, the inhibition was 64% (active).

As for `Cc1cc(C(=O)COC(=O)c2ccc[nH]c2=O)c(C)n1-c1ccccc1`, the inhibition is 36%.

As for `COc1ccc(-c2cc(=O)[nH][nH]2)cc1`, the inhibition was 22%.

As to `COc1ccc(NC(=O)CSc2nc(O)cc(=O)n2C)cc1`, the inhibition was 29%.

Regarding `O=C(Nc1cc(Cl)ccc1Cl)[C@H]1CC=CC[C@H]1C(=O)O`, the inhibition is 9%.

On to `O=C(Nc1ccc(Cl)cc1)Nc1cccc(C(=O)O)c1`, for which the inhibition is 65% (active).

These data come from PubChem BioAssay AID492973 (The Scripps Research Institute Molecular Screening Center, 2010).
